# Source: PubChem BioAssay
# Results filed as inconclusive are left out. Calls of active or inactive are those of the source.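 How the source made its calls, unless noted: active means normalized viability below 100% at a tested concentration; inactive means the rest.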
# Tests used:
# [1] = growth inhibition of DIPG glioma cells, dose response, cell-based, SU-DIPG-XVII, MIPE5.0, CellTiter-Glo, qHTS (AID 1347060; cut-off not given, nearly all actives have AC50 up to about 26 µM;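 on AC50: cells exposed to compound for 48 hours before viability readout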); settings: SU-DIPG-XVII viability, CellTiter-Glo ATP luminescence
# [2] = growth inhibition of DIPG glioma cells, dose response, cell-based, SU-DIPG-XIII, MIPE4.0, CellTiter-Glo, qHTS (AID 1347061; cut-off not given, nearly all actives have AC50 up to about 37 µM;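 further: cells exposed to compound for 48 hours before readout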); settings: SU-DIPG-XIII viability, CellTiter-Glo ATP luminescence
# [3] = growth inhibition of DIPG glioma cells, dose response, cell-based, JHH-DIPG-1, MIPE4.0, CellTiter-Glo, qHTS (AID 1347062; cut-off not given, nearly all actives have AC50 up to about 27 µM;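 on AC50: cells exposed to compound for two days before readout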); settings: JHH-DIPG-1 viability, CellTiter-Glo ATP luminescence
# [4] = growth inhibition of DIPG glioma cells, dose response, cell-based, SU-DIPG-IV, MIPE4.0, CellTiter-Glo, qHTS (AID 1347063; cut-off not given, nearly all actives have AC50 up to about 30 µM;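 further: compound exposure lasted 48 hours before the viability readout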); settings: SU-DIPG-IV viability, CellTiter-Glo ATP luminescence
# [5] = growth inhibition of DIPG glioma cells, dose response, cell-based, SU-DIPG-XIII, MIPE5.0, CellTiter-Glo, qHTS (AID 1347064; cut-off not given, nearly all actives have AC50 up to about 23 µM;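 on AC50: cells exposed to compound for 48 hours before the viability read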); settings: SU-DIPG-XIII viability, CellTiter-Glo ATP luminescence
# [6] = viability loss in pontine glioma line – cell-based, SU-DIPG-XXV, MIPE5.0, CellTiter-Glo, qHTS, dose response (AID 1347065; cut-off not given, nearly all actives have AC50 up to about 26 µM;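 further: cells exposed to compound for 48 hours before ATP readout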); settings: CellTiter-Glo ATP luminescence
# [7] = SU-DIPG-VI glioma cell viability, MIPE4.0 library, CellTiter-Glo luminescence, qHTS (AID 1347066; cut-off not given, nearly all actives have AC50 up to about 30 µM;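 further: cells exposed to compound for 48 hours before readout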); settings: CellTiter-Glo ATP luminescence
# [8] = JHH-DIPG-1 glioma cell viability, MIPE5.0 library, CellTiter-Glo luminescence, qHTS (AID 1347067; cut-off not given, nearly all actives have AC50 up to about 26 µM;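 further: cells exposed to compound for 48 hours before readout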); settings: JHH-DIPG-1 glioma viability, CellTiter-Glo ATP luminescence
# [9] = SU-DIPG-XXV glioma cell viability, MIPE5.0 library, qHTS (AID 1347068; cut-off not given, nearly all actives have IC50 up to about 30 µM;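 on IC50: cells exposed to compound for 48 hours before viability readout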)
# [10] = sensitizers of A549 cells to miR-34 induction, primary screen, imaging, A549 dox-inducible miR-34, nuclei and caspase counts (AID 1347080;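 active means compounds whose cell count with miR-34 switched on is under 0.7 times the count with it off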); settings: A549 miR-34 inducible, Hoechst nuclei count, 48 h
# [11] = survival rescue of mitochondrial mutant cells in low glucose, primary screen, MELAS cybrids, Rieske KO mouse fibroblasts, CellTiter-Glo (AID 1508586;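 active means mean z-score across replicates of 1.96 or higher in either the MELAS or the Rieske mutant cell line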;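 further: z relative to plate mean and SD of compound and empty wells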)
# [12] = modifiers of HSF1 nuclear foci, imaging, Selleck Cancer Library (AID 1347162; in the data active means plate-normalised HSF1 focus index below about 0.46); settings: human cells, at 10 µM; SSMD: measured here: HSF1 foci SSMD mean; cell count: measured here: cell number; plate-normalised HSF1 focus index: stronger effect = lower value
# [13] = ovarian cancer cell viability with rucaparib, profiling panel, oncology-focused library, rucaparib conditional (AID 1508598); settings: patient-derived ovarian cancer cells, CellTiter-Glo viability, 144 h, stronger effect = lower value
# [14] = stronger effect = lower value, cell number ratio, induced over uninduced
# [15] = measured here: relative caspase fold change +Dox/-Dox
# [16] = measured here: total cells with miR-34 induction, stronger effect = lower value
# [17] = measured here: total cells without miR-34 induction
# [18] = MELAS cybrid survival, CellTiter-Glo 48 h, stronger effect = higher value
# [19] = Rieske KO mouse fibroblast survival, CellTiter-Glo 72 h
compound,measurement,setting,value
O=C(NC1CCOCC1)c1ccc(-c2cc(-c3cn[nH]c3-c3ccccn3)ccn2)cc1,outcome,[1],inactive
same,outcome,[2],inactive
same,outcome,[3],inactive
same,outcome,[4],inactive
same,outcome,[5],inactive
same,outcome,[6],inactive
same,outcome,[7],inactive
same,outcome,[8],inactive
same,outcome,[9],inactive
same,fold change,[10]; [14],0.83 (inactive)
same,fold change,[10]; [15],0.736
same,cell count,[10]; [16],8800
same,cell count,[10]; [17],10600
same,z-score,[11]; [18],-0.384 (inactive)
same,z-score,[11]; [19],0.682
O=C(Nc1c(Cl)cncc1Cl)c1ccc(OC(F)F)c(OCC2CC2)c1,outcome,[1],inactive
same,outcome,[2],inactive
same,outcome,[3],inactive
same,outcome,[4],inactive
same,outcome,[5],inactive
same,outcome,[6],inactive
same,outcome,[7],inactive
same,outcome,[8],inactive
same,outcome,[9],inactive
same,fold change,[10]; [14],0.886 (inactive)
same,fold change,[10]; [15],1.06
same,cell count,[10]; [16],8020
same,cell count,[10]; [17],9050
same,z-score,[11]; [18],-0.193 (inactive)
same,z-score,[11]; [19],-1.74
C=CC(=O)Nc1cccc(Oc2nc(Nc3ccc(N4CCN(C)CC4)cc3OC)ncc2Cl)c1,AC50,[1],3.32 µM (active)
same,outcome,[2],inactive
same,AC50,[3],20.9 µM (active)
same,AC50,[4],14.8 µM (active)
same,AC50,[5],6.61 µM (active)
same,AC50,[6],4.17 µM (active)
same,AC50,[7],16.6 µM (active)
same,AC50,[8],8.33 µM (active)
same,IC50,[9],2.63 µM (active)
same,fold change,[10]; [14],0.841 (inactive)
same,fold change,[10]; [15],0.924
same,cell count,[10]; [16],4420
same,cell count,[10]; [17],5250
same,SSMD,[12],-3.65
same,cell count,[12],5190
same,plate-normalised HSF1 focus index,[12],0.843 (inactive)
same,z-score,[11]; [18],-0.337 (inactive)
same,z-score,[11]; [19],0.584
same,viability,"[13]; at 0.000305 µM, OCI-C5x cells, with rucaparib 10 µM, 100% = cells with rucaparib alone",115% (inactive)
same,viability,"[13]; at 0.000305 µM, OCI-C5x cells, without rucaparib",104% (inactive)
same,viability,"[13]; at 0.000305 µM, OCI-P5x cells, with rucaparib 20 µM, 100% = cells with rucaparib alone",114% (inactive)
same,viability,"[13]; at 0.000305 µM, OCI-P5x cells, without rucaparib",112% (inactive)
same,viability,"[13]; at 0.00122 µM, OCI-C5x cells, with rucaparib 10 µM, 100% = cells with rucaparib alone",117% (inactive)
same,viability,"[13]; at 0.00122 µM, OCI-C5x cells, without rucaparib",120% (inactive)
same,viability,"[13]; at 0.00122 µM, OCI-P5x cells, with rucaparib 20 µM, 100% = cells with rucaparib alone",108% (inactive)
same,viability,"[13]; at 0.00122 µM, OCI-P5x cells, without rucaparib",114% (inactive)
same,viability,"[13]; at 0.00488 µM, OCI-C5x cells, with rucaparib 10 µM, 100% = cells with rucaparib alone",107% (inactive)
same,viability,"[13]; at 0.00488 µM, OCI-C5x cells, without rucaparib",118% (inactive)
same,viability,"[13]; at 0.00488 µM, OCI-P5x cells, with rucaparib 20 µM, 100% = cells with rucaparib alone",119% (inactive)
same,viability,"[13]; at 0.00488 µM, OCI-P5x cells, without rucaparib",118% (inactive)
same,viability,"[13]; at 0.0195 µM, OCI-C5x cells, with rucaparib 10 µM, 100% = cells with rucaparib alone",115% (inactive)
same,viability,"[13]; at 0.0195 µM, OCI-C5x cells, without rucaparib",112% (inactive)
same,viability,"[13]; at 0.0195 µM, OCI-P5x cells, with rucaparib 20 µM, 100% = cells with rucaparib alone",108% (inactive)
same,viability,"[13]; at 0.0195 µM, OCI-P5x cells, without rucaparib",118% (inactive)
same,viability,"[13]; at 0.0781 µM, OCI-C5x cells, with rucaparib 10 µM, 100% = cells with rucaparib alone",119% (inactive)
same,viability,"[13]; at 0.0781 µM, OCI-C5x cells, without rucaparib",116% (inactive)
same,viability,"[13]; at 0.0781 µM, OCI-P5x cells, with rucaparib 20 µM, 100% = cells with rucaparib alone",115% (inactive)
same,viability,"[13]; at 0.0781 µM, OCI-P5x cells, without rucaparib",115% (inactive)
same,viability,"[13]; at 0.313 µM, OCI-C5x cells, with rucaparib 10 µM, 100% = cells with rucaparib alone",115% (inactive)
same,viability,"[13]; at 0.313 µM, OCI-C5x cells, without rucaparib",120% (inactive)
same,viability,"[13]; at 0.313 µM, OCI-P5x cells, with rucaparib 20 µM, 100% = cells with rucaparib alone",119% (inactive)
same,viability,"[13]; at 0.313 µM, OCI-P5x cells, without rucaparib",118% (inactive)
same,viability,"[13]; at 1.25 µM, OCI-C5x cells, with rucaparib 10 µM, 100% = cells with rucaparib alone",106% (inactive)
same,viability,"[13]; at 1.25 µM, OCI-C5x cells, without rucaparib",45.1% (active)
same,viability,"[13]; at 1.25 µM, OCI-P5x cells, with rucaparib 20 µM, 100% = cells with rucaparib alone",108% (inactive)
same,viability,"[13]; at 1.25 µM, OCI-P5x cells, without rucaparib",94.6% (active)
same,viability,"[13]; at 5 µM, OCI-C5x cells, with rucaparib 10 µM, 100% = cells with rucaparib alone",91.6% (active)
same,viability,"[13]; at 5 µM, OCI-C5x cells, without rucaparib",115% (inactive)
same,viability,"[13]; at 5 µM, OCI-P5x cells, with rucaparib 20 µM, 100% = cells with rucaparib alone",104% (inactive)
same,viability,"[13]; at 5 µM, OCI-P5x cells, without rucaparib",67.9% (active)
